A selection: hits, their analogues and other compounds. The true share with any hit is near 4.8%.
SMARCA2 act – increases SMARCA2 function in MMTV reporter cells. MG213 cells, MMTV-luciferase reporter, dexamethasone, overnight. activation, % at 9.1 µM. AID 652017. hit rate 1% among 370,000; in the data active = activation above about 7.8%;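 also: 0% = vehicle wells and 100% = reference activator wells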
ssDAF12 agonist – S. stercoralis DAF-12 activation, primary screen | HEK293 ssDAF-12/GRIP1 lit1-tk-luc reporter, luminescence; % of 3 µM dafachronic acid response | activation, % at 6.8 µM | hit rate 1% among 370,000;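 active = activation above the mean over all tested compounds plus 3 SD, cut at about 0.9% in these data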;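 also: 0% = DMSO-only wells and 100% = 3 µM delta7-dafachronic acid wells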
DAX1 inh-1 – NR0B1 (DAX1) inhibition | P51843 | HEK293 Gal4-DAX1 luciferase reporter, luminescence | inhibition, % at 6.75 µM | hit rate 0.99% among 340,000;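 active = inhibition above the mean over all tested compounds plus 3 SD, cut at about 4.2% in these data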;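 also: 0% = DAX1-transfected cells with DMSO and 100% = empty-vector control cells with DMSO; inhibition shows as a rise in luminescence from relieved DAX1 repression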
Target sequence (P51843 207-470 limits assumed): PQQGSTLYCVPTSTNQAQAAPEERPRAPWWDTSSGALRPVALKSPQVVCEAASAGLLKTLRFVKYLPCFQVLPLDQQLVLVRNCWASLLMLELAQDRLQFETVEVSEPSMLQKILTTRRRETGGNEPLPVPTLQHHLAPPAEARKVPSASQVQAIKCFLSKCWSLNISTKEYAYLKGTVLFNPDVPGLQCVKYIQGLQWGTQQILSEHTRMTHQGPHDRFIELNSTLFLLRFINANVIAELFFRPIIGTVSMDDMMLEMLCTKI
hgDAF12 agonist – activates the H. glycines DAF-12 receptor ligand-binding domain | HEK293 GAL4-hgDAF12 UAS-luciferase reporter, agonist luminescence; normalized to butyrate control | activation, % at 6.8 µM | hit rate 1.8% among 370,000 | AID 687014;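 active = activation above a cutoff set at the mean of all screened compounds plus 3 SD, cut at about 10% in these data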;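 also: 0% = DMSO wells and 100% = sodium butyrate wells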
DAX1 inh-2 – blocks DAX1 repression of SF-1 activated StAR promoter. HEK293T StAR-luciferase reporter, SF-1/DAX-1 repression relief. inhibition, % at 6.8 µM. hit rate 1.1% among 370,000;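 active = inhibition above the mean over all tested compounds plus 3 SD, cut at about 3.6% in these data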;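 also: 0% = DAX-1 cells with DMSO and 100% = cells lacking DAX-1 with DMSO; higher inhibition means more luminescence from relief of DAX-1 repression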
hcDAF12 agonist – activates DAF-12 receptor from parasite H. contortus; AID 652067; HEK293 hcDAF-12 lit1-tk-luc reporter, luminescence; 0% DMSO, 100% Δ7-dafachronic acid; activation, % at 6.8 µM; hit rate 1.4% among 370,000;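 active = activation above the mean of all tested compounds plus 3 SD, cut at about 5.5% in these data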;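 also: 100% = response to 3 µM Δ7-dafachronic acid high control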
* marks the source's active call; other numbers are inactive results; x = not tested or not shown.

SMILES	SMARCA2 act	ssDAF12 agonist	DAX1 inh-1	hgDAF12 agonist	DAX1 inh-2	hcDAF12 agonist
COc1ccc(Nc2ccc(C(=O)O)cc2[N+](=O)[O-])cc1	0.6	-1.1	1.6	0.5	0.0	-1.6
CCOC(=O)c1sc(=S)n(-c2cc(F)ccc2F)c1N	-4.8	-1.4	-0.1	-0.7	-1.5	-1.2
Cc1ccc(NC(=O)c2cc(C)nc3ccccc23)cc1	-1.0	-0.8	1.0	3.9	-0.3	-0.6
CN(c1ccc(C(=O)Nc2ccc3c(c2)n(C)c(=O)n3C)cc1)S(C)(=O)=O	-3.3	-0.8	1.6	2.3	-0.3	2.2
Cc1cc(C(=O)Nc2ccc3[nH]ccc3c2)no1	6.6	-0.4	2.1	11.0*	1.5	3.3
O=C(O)CCc1ccc(-c2cccs2)n1NC(=O)c1cccs1	-3.0	-1.5	4.5*	-3.8	-0.1	-0.9
CCOn1c(=O)c(-c2ccc(F)cc2)[n+]([O-])c2ccccc21	-3.2	-1.1	4.8*	-2.2	0.3	0.6
CC(C)C(C(=O)NCC1CCCO1)N(Cc1ccccc1)C(=O)CNS(=O)(=O)c1ccccc1 (stereo not drawn)	-0.6	-1.1	1.3	-0.1	-0.1	0.6
Cc1cc(C(=O)NCc2cccs2)no1	-1.0	-1.6	0.6	2.5	0.1	-0.1
O=C(NNC(=O)c1ccncc1)Nc1ccc(N=Nc2ccccc2)cc1	-1.6	0.7	-0.1	10.5*	2.0	5.0
CCOC(=O)c1c(O)c(Cl)c(C)[nH]c1=O	-4.4	-0.3	1.0	11.8*	0.2	-0.6
COC(=O)N/N=C\c1cccc(OC(=O)c2cccs2)c1	6.0	-1.3	x	-0.3	0.5	-1.7
C(=N\Nc1nc(Nc2ccccc2)nc(N2CCCCC2)n1)/c1ccco1	-1.5	-1.0	x	1.0	-1.0	-2.6
COC(=O)c1ccccc1NN=Nc1ccccc1[N+](=O)[O-]	-2.0	-0.6	0.3	0.2	-1.0	3.6
COc1ccc(-n2c(Cc3cccn3C)nnc2SCC(=O)N2CCOCC2)cc1	-0.1	-1.6	0.2	0.0	-0.2	-0.6
CC(=O)[C@@]1(O)Cc2c(O)c3c(c(O)c2[C@H](O[C@H]2C[C@H](N)[C@H](O)[C@H](C)O2)C1)C(=O)c1ccccc1C3=O	-11.9	3.6*	x	-4.7	-14.1	4.5
CCCC(=O)Nc1nc2ccc(S(N)(=O)=O)cc2s1	2.1	-0.3	1.0	2.5	-0.2	3.5
O=C(CSc1ccccn1)N/N=C/c1c[nH]c2ccccc12	1.6	-0.8	-0.7	0.9	-0.4	5.8*
O=C(CCc1nnc(C2CCCCC2)o1)NCc1ccc(F)c(F)c1	-2.7	-0.9	5.6*	-1.2	-0.4	0.5
COc1ccc(-c2nc(-c3ccc(Br)cc3)no2)c(OC)c1	4.8	1.0*	3.7	12.4*	2.7	3.9
C/C(=N\NC(=O)c1sccc1C)c1cccnc1	5.0	-0.3	0.9	8.8	4.2*	4.2
O=c1[nH]c2ccccc2n1C1CCCCC1	-2.8	-2.4	6.1*	0.4	-0.4	-1.4
c1ccc(CCc2nc3ccccc3[nH]2)cc1	4.6	0.1	0.4	13.1*	1.2	1.8
CC(C)COC(=O)N(C)C[C@H]1OCc2cnnn2CCCC(=O)N([C@H](C)CO)C[C@@H]1C	-1.2	-1.2	-0.1	0.4	0.3	-0.7
Cc1nn(-c2ccccc2)c(/N=C/c2ccc(O)cc2)c1-c1ccccc1	-1.3	1.0*	0.0	9.4	-4.6	0.6
SMILES	SMARCA2 act	ssDAF12 agonist	DAX1 inh-1	hgDAF12 agonist	DAX1 inh-2	hcDAF12 agonist
Cc1cccc(NS(=O)(=O)c2cc([N+](=O)[O-])ccc2C)n1	-4.2	-0.1	1.4	-0.4	0.4	-0.9
COc1ccc(C2=NN(CN3C(=O)C(=O)c4ccccc43)C(c3ccc(OC)cc3)C2)cc1 (stereo not drawn)	5.9	-1.3	-0.1	11.1*	0.0	1.2
NC(=O)C1CCN(C(=O)CCSCc2ccc(Cl)c(Cl)c2)CC1	1.4	-1.5	-0.6	0.1	0.0	0.1
COc1ccc(C)cc1-n1nnnc1SCc1nc2ccccc2s1	3.3	1.2*	0.1	6.2	1.3	5.9*
C(=N\Nc1nc(N2CCCCC2)nc(N2CCCCC2)n1)/c1c[nH]c2ccccc12	1.6	1.1*	-1.4	2.3	-0.8	3.5
COc1ccccc1-c1cnc(C(O)c2ccc(CN3CCCC3)cc2)[nH]1 (stereo not drawn)	1.8	-1.5	x	0.7	0.3	1.4
Cc1cc(N2CCOCC2)n2ncc(-c3ccc(Cl)cc3)c2n1	-3.4	-1.9	6.7*	-3.2	-0.7	-1.2
O=C(O)c1ccc(-c2noc(-c3ccccc3C(F)(F)F)n2)cc1	6.2	-0.5	0.4	4.1	1.1	0.3
c1ccc2c(c1)Oc1cccc3cccc-2c13	0.4	-0.8	4.3*	1.2	-0.1	-0.8
Cc1ccccc1C(=O)N/N=C1/SCC(=O)N1Cc1ccccc1	-2.0	15.5*	-2.0	-5.5	0.4	-2.2
CC(=O)Nc1sc(C)c(C)c1C(=O)OCC(=O)Nc1ccccc1C(F)(F)F	4.1	-1.4	1.7	10.7*	0.6	0.8
c1ccc(CN=C2CCCc3ccccc3N2)cc1	3.6	-1.1	0.7	1.2	0.4	0.0
Cc1ccc2c(c1)c(-c1csc(N)n1)c(C)n2C	-1.3	1.6*	0.1	1.8	0.4	2.9
CN(C(=O)COC(=O)c1ccc(=O)n(Cc2ccccc2)n1)C1CCS(=O)(=O)C1 (stereo not drawn)	-0.3	-1.0	-1.0	1.1	0.8	-1.0
Cc1[nH]c2ccccc2c1/C=N/Nc1nc(N2CCCCC2)nc(N2CCCCC2)n1	0.4	-1.6	0.1	-1.8	-0.1	0.8
CCN(CC)C(=O)C1=C(C)N(Cc2ccc(C(C)(C)C)cc2)C(=O)C(CC(=O)NCC2CCCCC2)C1 (stereo not drawn)	-2.5	-0.7	-1.2	2.4	-0.4	-0.9
C#CCSc1nnc(-c2ccc(OC)cc2)o1	6.1	0.2	4.5*	11.3*	2.2	2.8
Cc1ccc(C(=O)Nc2ccc(N3CCN(C)CC3)cc2)cc1	-0.5	1.3*	3.7	10.0	1.7	1.2
CCc1ccc(C(=O)CN2C(=O)NC3(CCCCCC3)C2=O)cc1	7.9*	-0.8	1.1	5.4	4.5*	1.1
C/C(=N/Nc1ccccc1[N+](=O)[O-])c1ccc([N+](=O)[O-])cc1	-2.1	-0.1	0.8	1.1	0.2	6.4*
CC(C)C[C@H]1CNC(=O)C(=O)N1CC1CCN(CC2CCC(C(C)(C)C)CC2)CC1 (stereo partly drawn)	-5.3	-1.1	-0.9	1.9	4.1*	0.0
CN(C)S(=O)(=O)c1ccc(C(=O)OCCCN=C2NS(=O)(=O)c3ccccc32)cc1	-1.2	-1.3	4.4*	0.8	-0.9	-1.5

From PubChem
